Source: PubChem (National Center for Advancing Translational Sciences (NCATS))
KB-3-1 tox: KB-3-1 parental cell cytotoxicity | KB-3-1 viability, CellTiter-Glo ATP luminescence, 72 h | 1.4% of 400,000 active | Potency, µM (series often up to 46.1 µM), actives largely listed as cytotoxic; note: nearly all actives have a fitted effect of over 60% in size
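Screening of KB-3-1 cells (DMEM, 10% FBS, phenol-red free) ran from lowest to highest compound concentration; after 72 h at 37 °C viability was read luminescently and curves fitted.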
ELG1 DNA repair: ELG1-dependent DNA repair inhibition. HEK293T ELG1-luciferase reporter, luminescence, 16 h; DNA damage induced by 5-fluorouridine. Potency, µM (titrated, usually from 46.1 µM), actives largely listed as inhibitors. 2.3% of 330,000 active. AID 504467; note: nearly all actives have a fitted effect of over 55% in size
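5-Fluorouridine DNA damage + compound/DMSO, 2,000 cells/well, 16 h, 37 °C/5% CO2. ONE-Glo, 30 min RT, luminescence. Readout = decrease in reporter signal.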
MCF10A rereplic: DNA re-replication induction in MCF 10a cells | MCF 10A DNA re-replication, Hoechst nuclear intensity, 48 h | Potency, µM (series often up to 46.1 µM), usual class: activators | 2.9% of 350,000 active | AID 624296; note: nearly all actives have a fitted effect of over 50% in size
KB-V1 cytotox: KB-V1 MDR subline cytotoxicity | 3.4% of 400,000 active | KB-V1 MDR cells viability, CellTiter-Glo, 72 h | Potency, µM (series often up to 46.1 µM), hits mostly cytotoxic; note: nearly all actives have a fitted effect of over 60% in size
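qHTS viability screen in drug-selected KB-V1 MDR cells: 72 h compound treatment at 37 degrees C, ATP luminescence end point.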
SW480 rereplic: inducers of DNA re-replication in SW480 colon cancer cells; Potency, µM (doses to about 46.1 µM), most hits filed as activators; SW480 DNA re-replication, Hoechst DNA content imaging, 48 h; 1.8% of 340,000 active; AID 624297; note: nearly all actives have a fitted effect of over 55% in size
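SW480 cells exposed to compounds for 48 hr at 37 C, 5% CO2, then Hoechst-stained 40 min. Nuclear DNA content imaged by fluorescence scanning (405 nm excitation, 500-530 nm emission); re-replication scored as increased high-intensity nuclei.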
A number is an active result; – = inactive; ? = inconclusive; · = no result given; ! = repeats disagree; [ ] = remark or other dose. An excerpt weighted towards active compounds, which were near 8.1% of everything screened. Calls come from the whole dose curve; as a rule, active = well fitted curve in the direction sought with a large enough effect; inconclusive = small, poorly fitted or top-dose-only effect, or another doubt; inactive = no such curve, though single readings can be large; an effect the other way counts as inactive or inconclusive.

SMILES | KB-3-1 tox | ELG1 DNA repair | MCF10A rereplic | KB-V1 cytotox | SW480 rereplic
Cc1ccc(/C=C/C(=O)c2cc(Br)ccc2OC(=O)c2ccco2)cc1 | – | ? | 16µM | ? | ?
CCOC(=O)N1CCN(CCC(=O)Nc2ccc(Br)c(C)c2)CC1 | ? | ? | – | 18.4µM | –
CCN1CCN(c2cc(C)c3cc(NC(=S)N4CCN(c5ccccc5)CC4)ccc3n2)CC1 | – | ? | 20.6µM | – | 18.4µM
O=C(Cn1cnc2c(NCc3ccccc3)ncnc21)NCc1ccccc1 | 2.91µM | ? | 9.2µM | 7.31µM | 11.6µM
Cc1cccc(-c2nsc(SCC(=O)NCc3ccco3)n2)c1 | – | ? | – | 21µM | –
Cc1ccc(-n2ncc3c(NCCc4ccccc4)ncnc32)cc1C | – | · | · | – | ·
COc1ccccc1-c1cnn2c(NC3CCCC3)cc(C)nc12 | – | ? | 16µM | ? | –
O=C1C2C3C=CC(C3)C2C(=O)N1Cc1ccc(CN2C(=O)C3C4C=CC(C4)C3C2=O)cc1 (stereo not given) | – | ? | – | ? | –
Cc1ccc(SCC(=O)Nc2nccs2)cc1 | – | ? | – | – | –
CCc1n[nH]c(=S)n1/N=C/c1c(C)nn(-c2ccccc2)c1Cl | ? | – | – | 1.3µM | –
Cc1ccccc1CNC(=O)C1CCCCN1S(=O)(=O)c1ccc(F)cc1 (stereo not given) | – | · | · | – | ·
COc1ccc(-n2c(C)cc(C(=O)Cn3nc(C(=O)O)c4ccccc4c3=O)c2C)cc1 | – | – | – | 15µM | –
COCCN(Cc1ccccc1)C(=O)c1cc(-c2ccc(OC)c(OC)c2)nc2ccccc12 | – | 12µM | ? | ? | ?
CCSc1ccc2c(c1)N(CCCN1CCN(C)CC1)c1ccccc1S2 | – | ? | ? | – | –
COc1ccc(C)cc1Nc1c2c(nc3ccccc13)CCC2 | 0.65µM | ? | 1.6µM | 2.9µM | 2.9µM
CN(NC1OC(=O)c2ccccc21)c1ccc(C(F)(F)F)cc1[N+](=O)[O-] (stereo not given) | – | – | – | – | –
COc1ccc(NC(=O)CSc2nc3cc(OC)c(OC)cc3c3nc(-c4ccccc4)nn23)cc1Cl | – | · | · | ? | ·
c1csc(-c2cn3ccc4ccccc4c3n2)c1 | – | 16.4µM | – | – | –
Cc1nc2ncccn2c1-c1csc(Nc2ccc(N(C)C)cc2)n1 | 0.012µM | ? | ? | ? | ?
COc1ccc(-c2oc3ncn4nc(-c5ccccc5OC)nc4c3c2-c2ccc(OC)cc2)cc1 | – | · | · | – | ·
CCOc1ccc(OCC(O)CNC2CCN(Cc3ccccc3)CC2)cc1 (stereo not given) | ? | – | ? | 16.4µM | ?
Clc1cncc(Cl)c1NNc1c2ccccc2nc2ccccc12 | – | – | – | – | –
COc1ccc(NC(=O)c2cccc(S(=O)(=O)N3CCCCCC3)c2)cc1 | ? | 20.6µM | – | ? | –
COc1ccc(CCNC(=O)C(=O)NCC2CCCN2S(=O)(=O)c2ccc(OC)cc2)cc1 (stereo not given) | – | 21µM | – | ? | –
c1ccc2[nH]c(CSc3ncnc4c3oc3ccccc34)nc2c1 | ? | – | ? | 4.6µM | –
SMILES | KB-3-1 tox | ELG1 DNA repair | MCF10A rereplic | KB-V1 cytotox | SW480 rereplic
Cc1ccc(NC(=O)CN2CCN(Cc3ccccc3)CC2)c(Br)c1 | – | 21µM | ? | – | ?
Cc1cccc(-c2nnn3c2nc(NCCc2ccc(S(N)(=O)=O)cc2)c2ccccc23)c1 | – | 2.6µM | 5.2µM | – | 2.3µM
O=C(COc1ccc(Cl)cc1Br)NCC(c1ccco1)N1CCCC1 (stereo not given) | – | ? | – | 5.8µM | –
CC(C)NS(=O)(=O)c1ccc(OCC(=O)N2CCCC2)cc1 | – | – | ? | – | –
Cc1ccccc1NC(=O)c1ccc(N(Cc2ccccc2)S(C)(=O)=O)cc1 | – | · | · | ? | ·
Cc1ccc(C2c3c(-c4cc(C)ccc4O)n[nH]c3C(=O)N2Cc2ccco2)cc1 (stereo not given) | – | · | · | ? | ·
CCOc1ccc(/C=N/NC(=O)c2ccoc2C)cc1OC | – | ? | – | – | ?
CCCCCCC(=O)N(O)C1CC(=O)N(c2ccc(Cl)cc2)C1=O (stereo not given) | – | ? | ? | – | 18µM
CSc1ccccc1C(=O)C1CCCN(C(=O)c2cccc(Cn3cccn3)c2)C1 (stereo not given) | – | · | · | – | ·
COc1c(Br)cc(Br)cc1/C=N/NC(=O)c1cccnc1 | 16.4µM | – | ? | – | –
COc1ccc(OC)c(Nc2nc(NCCCN(C)C)nc(N)c2[N+](=O)[O-])c1 | – | – | ? | – | ?
C=CC[C@@H](CC(=O)NCCO)C(=O)N[C@@H](COC(=O)[C@@H](CC=C)CC(=O)OC(C)(C)C)Cc1c[nH]c2ccccc12 | – | ? | – | – | –
Cc1ccc(Cn2c(C(=O)NCCCN3CCOCC3)cc3sccc32)cc1 | – | – | – | 4.6µM | –
Cc1ccc(C)c(OCCn2cc(C(=O)c3ccco3)c3ccccc32)c1 | – | · | · | – | ·
Cc1cccc(CC(=O)N2CC(=O)Nc3ccc(Br)cc3C2c2ccc(F)cc2)c1 (stereo not given) | – | · | · | – | ·
COC(=O)C[C@@H]1C[C@@H]2c3cc(NC(=O)NC4CCCCC4)ccc3O[C@@H]2[C@H](CO)O1 | – | · | · | – | ·
COc1ccc(Br)cc1/C=C/C(=O)Nc1ccc2ccccc2c1 | – | – | ? | – | –
Cc1cccc(-n2nc(C)c3c2NC2=C(C(=O)CCC2)C3c2ccccn2)c1 (stereo not given) | – | – | – | – | –
CCOc1ccc(NC(=O)c2cc(OC)nc3ccccc23)cc1 | 1.16µM | ? | 23.1µM | ? | ?
COc1cccc(NC2=Nc3cccc4cccc2c34)c1 | – | ? | – | 13µM | –
Cc1ccc(-c2cc(NC(=O)COc3c(C)cc(C)cc3C)on2)cc1 | – | · | · | ? | ·
O=[N+]([O-])c1ccc(Nc2nc(N/N=C/c3cccc(F)c3)nc(N3CCCC3)n2)cc1 | – | 4.61µM | ? | – | –
CCOC(=O)c1cccc(NC(=O)CNS(=O)(=O)c2cccs2)c1 | – | – | – | 23µM | –
COc1cccc(C(c2c(NC(=O)c3ccco3)sc(C)c2C)N2CCOCC2)c1 (stereo not given) | 23µM | – | 21µM | ? | –
CCOC(=O)C1CCCN(c2ncnc3c2cnn3-c2ccc(C)c(Cl)c2)C1 (stereo not given) | – | · | · | ? | ·
SMILES | KB-3-1 tox | ELG1 DNA repair | MCF10A rereplic | KB-V1 cytotox | SW480 rereplic
NC(=O)[C@@H]1CC2(CC(c3cccc(NC(=O)CC(c4ccccc4)c4ccccc4)c3)=NO2)CN1C(=O)COc1ccc(Cl)cc1 (stereo not given in full) | ? | 13µM | – | – | –[9.22 µM]
CCCS(=O)(=O)c1c(S(=O)(=O)CCC)c2c(C)cccn2c1C(N)=O | – | – | – | – | –
CCOC1=C2[C@@H](CN(S(=O)(=O)c3ccc(C)cc3)[C@H]2c2cccc3ccccc23)[C@H]2C(=O)N(C)C(=O)[C@H]2C1 | – | · | · | – | ·
COc1cc(OC)cc(OC(=O)c2ccc3c(=O)n4c(nc3c2)CCC4)c1 | – | – | ? | – | –
CCSC1OC(C(COC(C)=O)OC(C)=O)C(OC(C)=O)C1NC(C)=S (stereo not given) | – | · | – | – | –
CSc1ccc(CN2CCC2(C)C(=O)Nc2cccc(Oc3ccccc3)c2)cc1 (stereo not given) | – | · | · | – | ·
Cn1ncc2ccc(-c3ccc4ncnc(NCc5cccs5)c4c3)cc21 | ? | · | · | – | ·
O=C(CSc1ccccc1C(=O)NCc1ccccc1)NC12CC3CC(CC(C3)C1)C2 | ? | ? | ? | 5.8µM | ?
CCOC(=O)C(Cc1ccccc1)C(=O)NCc1ccccc1 (stereo not given) | – | – | – | – | ?
